# In the supplement of paper PMC12282887:
# ± gives the standard deviation of the averaged measurements.
# Tests used:
# Assay in all cases: promoter activity interaction Z-score (Lux/OD deviation from empty-vector control); higher = stronger promoter induction by the compound
# [1] = tested on: E. coli BW25113 acrABp lux reporter
# How it was run: (§1)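 Every compound was given at four 1:2 dilutions, in biological duplicates, to E. coli BW25113 carrying low-copy luxCDABE promoter reporters in wild-type or single-gene deletion backgrounds. Growth in 40 µl LB Lennox in 384-well plates at 37°C was followed by OD600 and luminescence readings every 30 min for 12 h, integrated over 0–8 h for wild type and 1–9 h for deletion strains, with wells below 10% of the median growth value excluded. Scores are Z-transformed residuals of growth-normalised luminescence fitted against a control.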
# [2] = tested on: E. coli BW25113 marRABp lux reporter
# How it was run: as §1
# [3] = tested on: E. coli BW25113 micFp lux reporter
# How it was run: as §1
# [4] = tested on: E. coli BW25113 ompFp lux reporter
# How it was run: as §1
# [5] = tested on: E. coli BW25113 robp lux reporter
# How it was run: as §1
# [6] = tested on: E. coli BW25113 soxSp lux reporter
# How it was run: as §1
# [7] = tested on: E. coli BW25113 tolCp lux reporter
# How it was run: as §1
# [8] = 0.29 µg/ml, genetic background: wild type
# [9] = 0.29 µg/ml, genetic background: ΔmarA
# [10] = 0.29 µg/ml, genetic background: Δrob
# [11] = 0.29 µg/ml, genetic background: ΔsoxS
# [12] = 0.58 µg/ml, genetic background: wild type
# [13] = 0.58 µg/ml, genetic background: ΔmarA
# [14] = 0.58 µg/ml, genetic background: Δrob
# [15] = 0.58 µg/ml, genetic background: ΔsoxS
# [16] = 1.2 µg/ml, genetic background: wild type
# [17] = 1.2 µg/ml, genetic background: ΔmarA
# [18] = 1.2 µg/ml, genetic background: Δrob
# [19] = 1.2 µg/ml, genetic background: ΔsoxS
# [20] = 2.3 µg/ml, genetic background: wild type
# [21] = 2.3 µg/ml, genetic background: ΔmarA
# [22] = 2.3 µg/ml, genetic background: Δrob
# [23] = 2.3 µg/ml, genetic background: ΔsoxS
compound,measurement,setting,value
COc1cccc2c1C(=O)c1c(O)c3c(c(O)c1C2=O)C[C@@](O)(C(=O)CO)C[C@@H]3O[C@H]1C[C@H](N)[C@H](O)[C@H](C)O1 [Doxorubicin],promoter activity interaction Z-score,[1]; [8],0.264 ± 0.31
same,promoter activity interaction Z-score,[1]; [9],-0.773 ± 0.32
same,promoter activity interaction Z-score,[1]; [10],-0.101 ± 0.29
same,promoter activity interaction Z-score,[1]; [11],-0.227 ± 0.054
same,promoter activity interaction Z-score,[1]; [12],-0.00519 ± 0.22
same,promoter activity interaction Z-score,[1]; [13],-0.484 ± 0.49
same,promoter activity interaction Z-score,[1]; [14],0.115 ± 0.14
same,promoter activity interaction Z-score,[1]; [15],0.371 ± 0.49
same,promoter activity interaction Z-score,[1]; [16],0.261 ± 0.022
same,promoter activity interaction Z-score,[1]; [17],-0.464 ± 0.4
same,promoter activity interaction Z-score,[1]; [18],-0.135 ± 0.15
same,promoter activity interaction Z-score,[1]; [19],0.0497 ± 0.23
same,promoter activity interaction Z-score,[1]; [20],0.546 ± 0.062
same,promoter activity interaction Z-score,[1]; [21],-0.437 ± 0.036
same,promoter activity interaction Z-score,[1]; [22],6.35e-05 ± 0.4
same,promoter activity interaction Z-score,[1]; [23],0.827 ± 0.68
same,promoter activity interaction Z-score,[2]; [8],0.237 ± 0.34
same,promoter activity interaction Z-score,[2]; [9],-0.264 ± 0.2
same,promoter activity interaction Z-score,[2]; [10],-0.254 ± 0.1
same,promoter activity interaction Z-score,[2]; [11],0.0277 ± 0.11
same,promoter activity interaction Z-score,[2]; [12],-0.0763 ± 0.21
same,promoter activity interaction Z-score,[2]; [13],0.0102 ± 0.26
same,promoter activity interaction Z-score,[2]; [14],-0.188 ± 0.032
same,promoter activity interaction Z-score,[2]; [15],0.0987 ± 0.23
same,promoter activity interaction Z-score,[2]; [16],0.0323 ± 0.31
same,promoter activity interaction Z-score,[2]; [17],-0.148 ± 0.1
same,promoter activity interaction Z-score,[2]; [18],-0.236 ± 0.064
same,promoter activity interaction Z-score,[2]; [19],0.0249 ± 0.092
same,promoter activity interaction Z-score,[2]; [20],-0.0695 ± 0.11
same,promoter activity interaction Z-score,[2]; [21],-0.158 ± 0.16
same,promoter activity interaction Z-score,[2]; [22],-0.24 ± 0.021
same,promoter activity interaction Z-score,[2]; [23],-0.0671 ± 0.12
same,promoter activity interaction Z-score,[3]; [8],0.258 ± 0.51
same,promoter activity interaction Z-score,[3]; [9],0.00982 ± 0.04
same,promoter activity interaction Z-score,[3]; [10],-0.233 ± 0.1
same,promoter activity interaction Z-score,[3]; [11],-0.236 ± 0.048
same,promoter activity interaction Z-score,[3]; [12],-0.041 ± 0.36
same,promoter activity interaction Z-score,[3]; [13],0.043 ± 0.035
same,promoter activity interaction Z-score,[3]; [14],-0.0843 ± 0.009
same,promoter activity interaction Z-score,[3]; [15],0.253 ± 0.04
same,promoter activity interaction Z-score,[3]; [16],-0.0305 ± 0.051
same,promoter activity interaction Z-score,[3]; [17],-0.0475 ± 0.075
same,promoter activity interaction Z-score,[3]; [18],-0.046 ± 0.01
same,promoter activity interaction Z-score,[3]; [19],-0.0734 ± 0.14
same,promoter activity interaction Z-score,[3]; [20],-0.114 ± 0.2
same,promoter activity interaction Z-score,[3]; [21],-0.105 ± 0.05
same,promoter activity interaction Z-score,[3]; [22],-0.179 ± 0.24
same,promoter activity interaction Z-score,[3]; [23],0.5393 ± 0.002
same,promoter activity interaction Z-score,[4]; [8],0.731 ± 0.14
same,promoter activity interaction Z-score,[4]; [9],0.137 ± 0.52
same,promoter activity interaction Z-score,[4]; [10],0.0129 ± 0.29
same,promoter activity interaction Z-score,[4]; [11],0.416 ± 0.18
same,promoter activity interaction Z-score,[4]; [12],0.4996 ± 0.0037
same,promoter activity interaction Z-score,[4]; [13],0.465 ± 0.3
same,promoter activity interaction Z-score,[4]; [14],0.853 ± 0.58
same,promoter activity interaction Z-score,[4]; [15],0.476 ± 0.015
same,promoter activity interaction Z-score,[4]; [16],0.149 ± 0.086
same,promoter activity interaction Z-score,[4]; [17],0.206 ± 0.067
same,promoter activity interaction Z-score,[4]; [18],0.0157 ± 0.25
same,promoter activity interaction Z-score,[4]; [19],0.0237 ± 0.37
same,promoter activity interaction Z-score,[4]; [20],0.745 ± 0.73
same,promoter activity interaction Z-score,[4]; [21],0.961 ± 0.018
same,promoter activity interaction Z-score,[4]; [22],0.674 ± 0.97
same,promoter activity interaction Z-score,[4]; [23],1.34 ± 0.69
same,promoter activity interaction Z-score,[5]; [8],1.18 ± 0.82
same,promoter activity interaction Z-score,[5]; [9],-0.24 ± 0.58
same,promoter activity interaction Z-score,[5]; [10],0.206 ± 0.23
same,promoter activity interaction Z-score,[5]; [11],0.239 ± 0.22
same,promoter activity interaction Z-score,[5]; [12],0.596 ± 0.27
same,promoter activity interaction Z-score,[5]; [13],0.16 ± 0.16
same,promoter activity interaction Z-score,[5]; [14],0.385 ± 0.43
same,promoter activity interaction Z-score,[5]; [15],0.541 ± 0.27
same,promoter activity interaction Z-score,[5]; [16],0.714 ± 0.13
same,promoter activity interaction Z-score,[5]; [17],-0.447 ± 0.99
same,promoter activity interaction Z-score,[5]; [18],0.329 ± 0.74
same,promoter activity interaction Z-score,[5]; [19],0.0896 ± 0.043
same,promoter activity interaction Z-score,[5]; [20],0.943 ± 0.18
same,promoter activity interaction Z-score,[5]; [21],0.445 ± 0.36
same,promoter activity interaction Z-score,[5]; [22],-0.208 ± 0.44
same,promoter activity interaction Z-score,[5]; [23],0.518 ± 0.087
same,promoter activity interaction Z-score,[6]; [8],0.269 ± 0.063
same,promoter activity interaction Z-score,[6]; [9],0.0336 ± 0.05
same,promoter activity interaction Z-score,[6]; [10],-0.322 ± 0.09
same,promoter activity interaction Z-score,[6]; [11],0.15 ± 0.14
same,promoter activity interaction Z-score,[6]; [12],0.223 ± 0.25
same,promoter activity interaction Z-score,[6]; [13],0.0456 ± 0.13
same,promoter activity interaction Z-score,[6]; [14],0.138 ± 0.19
same,promoter activity interaction Z-score,[6]; [15],0.329 ± 0.29
same,promoter activity interaction Z-score,[6]; [16],0.245 ± 0.26
same,promoter activity interaction Z-score,[6]; [17],-0.00668 ± 0.18
same,promoter activity interaction Z-score,[6]; [18],-0.0803 ± 0.088
same,promoter activity interaction Z-score,[6]; [19],-0.0415 ± 0.028
same,promoter activity interaction Z-score,[6]; [20],0.426 ± 0.46
same,promoter activity interaction Z-score,[6]; [21],0.0221 ± 0.059
same,promoter activity interaction Z-score,[6]; [22],-0.22 ± 0.18
same,promoter activity interaction Z-score,[6]; [23],0.285 ± 0.86
same,promoter activity interaction Z-score,[7]; [8],0.409 ± 0.23
same,promoter activity interaction Z-score,[7]; [9],0.025 ± 0.4
same,promoter activity interaction Z-score,[7]; [10],-1.33 ± 0.07
same,promoter activity interaction Z-score,[7]; [11],-0.509 ± 0.71
same,promoter activity interaction Z-score,[7]; [12],0.591 ± 0.37
same,promoter activity interaction Z-score,[7]; [13],0.129 ± 0.57
same,promoter activity interaction Z-score,[7]; [14],-0.418 ± 0.28
same,promoter activity interaction Z-score,[7]; [15],0.558 ± 0.63
same,promoter activity interaction Z-score,[7]; [16],0.186 ± 1.3
same,promoter activity interaction Z-score,[7]; [17],-0.979 ± 0.47
same,promoter activity interaction Z-score,[7]; [18],-0.8316 ± 0.0065
same,promoter activity interaction Z-score,[7]; [19],-0.712 ± 0.47
same,promoter activity interaction Z-score,[7]; [20],-0.527 ± 0.035
same,promoter activity interaction Z-score,[7]; [21],-0.261 ± 0.0072
same,promoter activity interaction Z-score,[7]; [22],-1.42 ± 0.035
same,promoter activity interaction Z-score,[7]; [23],0.704 ± 0.5
